This is an account of results in PubChem BioAssay AID999 (SRMLSC, 2007).

This experiment is described as follows: growth suppression of PTEN-null HCT116 cells, cell-based, validation, diverse DP compound set (AID 999).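 Also: 100% = median luminescence of untreated cell control wells and 0% = no signal.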 As to conditions: CellTiter-Glo, 60 h, at 10 µM, hits give low values. In general terms: In ATP-based viability assays light output follows the ATP content of the culture.

The source made the active and inactive calls.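 The calls were made as follows: active = viability at or below 21.59%, 3 SD under the median of tested compounds; inactive = the rest.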

For `NCC(CC(=O)O)c1ccc(Cl)cc1` (centres undefined), the viability – broadly, a read-out of living cells in per cent, often relative to untreated cells – was 94.7% (inactive).

Regarding `CNc1ccc2oc(C[C@@H]3OC4(CC[C@@H]3C)O[C@H](C(C)C(=O)c3ccc[nH]3)[C@H](C)C[C@H]4C)nc2c1C(=O)O` (some centres undefined), the viability was 3.3% (active).

For `O=C1C=CC(=O)C(Cl)=C1`, the viability is 95.1% (inactive).

As for `C[C@@H]1O[C@@H](OC2CC(O)C3(CO)C4C(CCC3(O)C2)C2(O)CCC(C3=CC(=O)OC3)C2(C)C[C@H]4O)[C@H](O)[C@H](O)[C@H]1O` (some centres undefined), the viability was 106% (inactive).

As for `N#CC(C#N)=Cc1ccc([N+](=O)[O-])c(O)c1`, the viability was 108% (inactive).

Take `C=CCN1CC[C@]23c4c5ccc(O)c4O[C@H]2C(=O)CC[C@@]3(O)[C@H]1C5`: the viability was 89.3% (inactive).

On to `N#CC(C#N)=Cc1cc(O)c(O)c([N+](=O)[O-])c1`, for which the viability is 106% (inactive).

On to `C[C@@H]1CC[C@H]2[C@@H](C)C(=O)O[C@@H]3OC4(C)CC[C@@H]1[C@]32OO4`, for which the viability is 71.5% (inactive).

For `COC(=O)C(O)C(O)(CCC(C)C)C(=O)OC1C(OC)=CC23CCCN2CCc2cc4c(cc2C13)OCO4` (centres undefined), the viability was 26.2% (inactive).

For the compound `C=C(C)[C@H]1CN[C@H](C(=O)O)[C@H]1CC(=O)O`, the viability is 99.8% (inactive).

As for `CCN1C[C@@]2(COC)C3[C@@H](OC)[C@H]4C1[C@@]3(C1C[C@]3(O)C(OC)[C@H](O)[C@@]4(OC(C)=O)C1[C@H]3OC(=O)c1ccccc1)[C@H](OC)C[C@H]2O` (some centres undefined), the viability is 89.3% (inactive).

Take `CC/C(=C(\c1ccccc1)c1ccc(OCCN(C)C)cc1)c1ccccc1`: the viability is 35.9% (inactive).

As to `CC(C)(C)[C@]1(O)C[C@@H]2OC(=O)CC23C(=O)O[C@@H]2OC(=O)[C@H](O)C231` (some centres undefined), the viability is 93.3% (inactive).

On to `O[C@H]1[C@H](O)[C@@H](O)CN2CC[C@H](O)[C@H]12`, for which the viability was 97.8% (inactive).

`CC(C)c1cc2c(c(O)c1O)[C@@]1(C(=O)O)CCCC(C)(C)[C@@H]1CC2`: the viability was 97.5% (inactive).

For the compound `CSC(=S)NCc1c[nH]c2ccccc12`, the viability was 91.6% (inactive).

`CCCN1CCC[C@@H]2Cc3cn[nH]c3C[C@H]21`: the viability is 105% (inactive).

As for `CCCCCCCCCCCCCC(=O)O[C@@H]1[C@@H](C)[C@@]2(O)[C@@H](C=C(CO)C[C@]3(O)C(=O)C(C)=C[C@@H]23)[C@@H]2C(C)(C)[C@]12OC(C)=O`, the viability is 53.1% (inactive).

On to `CCCC[C@H]1C(=O)O[C@H](C)[C@H](NC(=O)c2cccc(NC=O)c2OC)C(=O)O[C@@H](C)[C@@H]1OC(=O)CC(C)C`, for which the viability is 93.3% (inactive).

Consider `Nc1ccncc1`, for which the viability is 100% (inactive).

For the compound `N#Cc1nn(-c2c(Cl)cc(C(F)(F)F)cc2Cl)c(N)c1S(=O)C(F)(F)F` (centres undefined), the viability was 85.6% (inactive).

Consider `CC[C@@]1(O)C(=O)OCc2c1cc1n(c2=O)-c2cc3ccccc3nc2C1`, for which the viability was 24.7% (inactive).

For the compound `CC1=C2[C@H]3OC(=O)[C@@H](C)[C@@H]3CC[C@@]2(C)C=CC1=O`, the viability is 95.7% (inactive).

For `O=C1C=C2C=C[C@@H]3C[C@@]2(O1)[C@H]1CCCCN31`, the viability is 79.4% (inactive).

Consider `CN(C)[C@@H]1C(=O)C(C(N)=O)=C(O)[C@@]2(O)C(=O)C3=C(O)c4c(O)cccc4[C@@](C)(O)C3CC12` (some centres undefined), for which the viability is 97.1% (inactive).

For `COC[C@H]1OC(=O)c2coc3c2[C@@]1(C)C1=C(C3=O)C2CCC(=O)[C@@]2(C)C[C@H]1OC(C)=O` (some centres undefined), the viability was 78.4% (inactive).

On to `C[C@]12CC[C@@H](O)C[C@@H]1CC[C@@H]1[C@@H]2CC[C@]2(C)C(=O)CC[C@@H]12`, for which the viability is 98.8% (inactive).

`OCC1CCCN2CCCCC12` (centres undefined): the viability was 106% (inactive).

Regarding `C[C@H]1CCC/C=C/C2C[C@H](O)C[C@H]2[C@H](O)/C=C/C(=O)O1` (some centres undefined), the viability is 58.2% (inactive).

As to `O=C1CCC[C@H]2[C@@H]3CCCN4CCC[C@H](CN12)[C@H]34`, the viability is 105% (inactive).

For `COC1=C[C@@H]2[C@@H]3Cc4ccc(OC)c(O)c4[C@]2(CCN3C)CC1=O`, the viability is 96% (inactive).

As to `CN1C[C@H](CNC(=O)OCc2ccccc2)C[C@@H]2c3cccc4c3c(cn4C)C[C@H]21`, the viability was 75.3% (inactive).

In the case of `CC(=O)O[C@H]1[C@H]2[C@@H](OC(=O)Cc3ccccc3)[C@@H](C)C[C@]2(OC(C)=O)C(=O)/C(C)=C/[C@@H]2[C@H](CC[C@@]13CO3)C2(C)C`, the viability is 68.9% (inactive).

For `NCCc1c[nH]c2ccc(O)cc12`, the viability is 98.1% (inactive).
